PAFAH2 FP inh = PAFAH2 (human) inhibition; Q99487; recombinant PAFAH2, FP-rhodamine activity probe, fluorescence polarization; inhibition, % at 3.39 µM; 340,000 tested, 0.99% active; AID 492956;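 active means inhibition above the mean over all tested compounds plus 3 SD, cut at about 30% in these data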;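 further: inhibitors block probe labeling of enzyme so polarization drops; 0% = enzyme with DMSO and 100% = wells lacking PAFAH2 protein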
EBNA-1 inhibitor = blocks EBNA-1 binding to DNA; EBNA-1 DNA binding, fluorescence polarization; inhibition, % at 14.8 µM; 300,000 tested, 0.34% active; AID 1950; in the data active means inhibition above about 28%
PAFAH1B3 FP inh = inhibitors of human PAFAH1B3; 340,000 tested, 0.28% active; Q15102; inhibition, % at 3.39 µM; recombinant PAFAH1B3, FP-rhodamine probe, fluorescence polarization;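 active means inhibition above the screen-wide average of all tested compounds plus 3 SD, cut at about 25% in these data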;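 further: 0% = enzyme with DMSO only and 100% = wells lacking PAFAH1B3 protein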
pPAFAH inh = pPAFAH (human) enzyme inhibition; Q13093; recombinant pPAFAH, FP-rhodamine probe fluorescence polarization; inhibition, % at 3.39 µM; 330,000 tested, 1.5% active; AID 463082;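 active means inhibition above the mean inhibition across the screen plus 3 SD, cut at about 25% in these data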;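 further: inhibitors block binding of the rhodamine activity-based probe so polarization drops; 0% = enzyme with DMSO and 100% = wells lacking pPAFAH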
Target sequence (Q13093 whole entry, looked up): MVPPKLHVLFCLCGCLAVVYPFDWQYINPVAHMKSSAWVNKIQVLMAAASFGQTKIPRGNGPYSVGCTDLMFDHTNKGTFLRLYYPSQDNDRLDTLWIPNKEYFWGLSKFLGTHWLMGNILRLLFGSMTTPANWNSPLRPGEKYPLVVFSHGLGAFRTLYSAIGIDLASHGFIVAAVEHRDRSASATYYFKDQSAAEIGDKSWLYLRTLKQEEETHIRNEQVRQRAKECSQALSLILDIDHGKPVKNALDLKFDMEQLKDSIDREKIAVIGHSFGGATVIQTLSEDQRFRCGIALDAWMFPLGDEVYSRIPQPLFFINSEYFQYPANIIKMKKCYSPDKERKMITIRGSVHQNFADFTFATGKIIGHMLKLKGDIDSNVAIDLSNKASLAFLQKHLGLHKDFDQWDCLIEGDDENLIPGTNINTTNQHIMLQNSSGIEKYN
PAFAH1B2 inh = blocks human PAF acetylhydrolase 1b catalytic subunit 2; P68402; recombinant PAFAH1B2, FP-rhodamine activity probe, fluorescence polarization; inhibition, % at 3.39 µM; 340,000 tested, 1.2% active;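 active means inhibition above the mean of all tested compounds plus 3 SD, cut at about 24% in these data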;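 further: 0% = enzyme with DMSO and 100% = wells lacking PAFAH1B2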
ZTA counter = ZTA (EBV) inhibition in EBNA-1 counter-screen; 320,000 tested, 0.15% active; P03206; inhibition, % at 11 µM; AID 2234; ZTA-DNA binding, fluorescence polarization; in the data active means inhibition above about 33%
Target sequence (P03206 whole entry, looked up): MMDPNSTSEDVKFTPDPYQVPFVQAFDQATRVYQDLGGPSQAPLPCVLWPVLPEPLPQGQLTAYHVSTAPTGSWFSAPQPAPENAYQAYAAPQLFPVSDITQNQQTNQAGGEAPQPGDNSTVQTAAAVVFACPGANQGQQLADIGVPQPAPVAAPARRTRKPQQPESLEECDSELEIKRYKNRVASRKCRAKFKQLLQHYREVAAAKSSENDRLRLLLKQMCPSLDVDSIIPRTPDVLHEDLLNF
PAFAH2 FP conf = PAFAH2 (human) inhibition, confirmed | shares compounds with PAFAH2 FP inh | recombinant PAFAH2, FP-rhodamine activity probe, fluorescence polarization | inhibition, % at 3.39 µM | 2,300 tested, 65% active;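 active means mean inhibition over three repeats above a set limit taken from the earlier primary screen, cut at about 30% in these data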;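 further: inhibitor blocks binding of rhodamine activity probe so polarization falls; 0% = enzyme with DMSO and 100% = wells lacking PAFAH2 protein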
PAFAH1B3 confirm = PAFAH1B3 (human) inhibition, confirmed. shares compounds with PAFAH1B3 FP inh. recombinant PAFAH1B3, FP-Rh activity-based probe, fluorescence polarization. inhibition, % at 3.39 µM. 390 tested, 30% active. AID 493032;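 active means average inhibition over triplicate runs above the hit cutoff set in the earlier primary screen, cut at about 25% in these data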;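 further: 0% = enzyme with DMSO and 100% = wells lacking PAFAH1B3 protein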
Numbers without * were called inactive; / = no result shown; ! = repeats disagree. Shown are actives, neighbours in structure and some others; about 2.9% of the full set was active somewhere.

SMILES | PAFAH2 FP inh | EBNA-1 inhibitor | PAFAH1B3 FP inh | pPAFAH inh | PAFAH1B2 inh | ZTA counter | PAFAH2 FP conf | others
CCCCNC(=O)c1ccccc1NC(=O)c1ccc2c(c1)OCO2 | 47* | 0 | 8 | -5 | 4 | -2 | 38*
CCOC(=O)c1c(C)[nH]c(C(=O)OCC(=O)Nc2ccccc2)c1C | 34* | / | 0 | 3 | 4 | -10 | 34*
O=C(NNC(=S)NC(=O)c1ccco1)c1ccc(NC(=O)c2ccccc2)cc1 | -1 | -1 | 9 | -3 | -4 | 9 | /
Cc1ccc(/C=N/Nc2cccc(C(=O)O)c2)s1 | -6 | -5 | 3 | 15 | 6 | -9 | /
O=c1oc(-c2ccccc2Br)nc2ccccc12 | 56* | 0 | 0 | 0 | -1 | -16 | 31*
CCOC(=O)C1=C(C)NC(C)=C(C(=O)OCC)C1C(=O)OCC(=O)NCCc1ccc(S(N)(=O)=O)cc1 | 1 | 0 | -4 | 2 | -2 | 8 | /
COc1ccc(/C=C/c2onc(C)c2S(=O)(=O)N2CCC(C(=O)N3CCCCCC3)CC2)cc1 | 4 | 8 | -7 | 5 | 2 | 4 | /
CN(C)c1ccc(N/C(=N\S(=O)(=O)c2cccs2)c2ccccc2)cc1 | 57* | 3 | 8 | 4 | 4 | 5 | 54*
O=C(COC(=O)c1ccc(Br)cc1)NCc1ccc(F)cc1 | 42* | 3 | 10 | 20 | 0 | 14 | 27
C=CCOc1ccc(/C=C/C(=O)OCC(=O)NCc2ccco2)cc1 | 46* | -1 | 8 | 6 | 0 | 10 | 36*
NC(=O)CCC(NS(=O)(=O)c1ccc(Cl)cc1)C(=O)NCC1CCCCC1 (centres undefined) | -2 | -12 | 0 | 9 | 12 | 3 | /
COc1ccc(NC2CCCN(C(=O)c3ccc4nc(C)c(C)nc4c3)C2)cc1OC (centres undefined) | 5 | 13 | 6 | 4 | -2 | 4 | /
O=C(ON=C1CCN(S(=O)(=O)c2ccccc2)CC1)c1cccc(Cl)c1 | 82* | -2 | 9 | 13 | 17 | -11 | 79*
COc1cccc(C2Nc3c(F)cc(Br)cc3C3C=CCC32)c1OC (centres undefined) | 9 | 4 | 16 | 0 | 2 | 0 | /
CCOc1ccccc1-n1nnnc1SCC(=O)N1CCCC1=O | 66* | / | 17 | 0 | 2 | / | 56*
O=C1NN(c2ccccc2)C(=O)/C1=C/c1ccc(-c2ccc(C(=O)O)cc2)o1 | 31* | 0 | 12 | 20 | 8 | 4 | 14
CC(C)=CC(=O)OCC(=O)Nc1cc([N+](=O)[O-])ccc1F | 62* | 3 | 0 | -8 | -8 | 5 | 68*
CN(C(=O)CCS(=O)(=O)c1ccc2c(c1)oc(=O)n2C)C1CCCCC1 | -3 | 6 | -1 | 0 | 5 | -2 | /
Cc1cc(C(=O)OCC(=O)NC2CCC(C)CC2)c(C)o1 (centres undefined) | 71* | / | 4 | 2 | 4 | -2 | 69*
NC(=O)Cc1ncc(C(F)(F)F)cc1Cl | -7 | 6 | 6 | 8 | 8 | -2 | /
N#Cc1ccccc1OCC(=O)NNC(=O)CCC1CCCC1 | 41* | / | 1 | 16 | 6 | / | 26
O=C(NNC(=O)C12CC3CC(CC(C3)C1)C2)c1ccccn1 | 37* | -7 | 16 | 5 | 8 | 4 | 18
Cc1ccn(C(=O)c2ccc(NC(=O)C3CC3)cc2)n1 | 63* | -2 | 3 | 0 | -1 | 4 | 53*
O=C(OCc1nc2ccccc2s1)c1cccc(S(=O)(=O)N2CCOCC2)c1 | 45* | -10 | 9 | 12 | 0 | -1 | 29
CCc1cccc(C)c1NC(=S)NCc1cccn1C | -1 | -7 | 15 | 0 | 9 | -4 | /
SMILES | PAFAH2 FP inh | EBNA-1 inhibitor | PAFAH1B3 FP inh | pPAFAH inh | PAFAH1B2 inh | ZTA counter | PAFAH2 FP conf | others
Cc1ccc(S(=O)(=O)N2CCN(CC(=O)N(CC(C)C)c3c(N)n(CC(C)C)c(=O)[nH]c3=O)CC2)c(C)c1 | 3 | -15 | 5 | -5 | 4 | -5 | /
CNS(=O)(=O)c1cccc(C(=O)OCC(=O)Nc2ccc(Cl)cn2)c1 | 21 | 2 | 6 | 6 | 0 | 12 | /
CCOC(=O)c1c2c(n(C)c1C)C(=O)C(=O)c1ccc(Br)cc1-2 | 22 | -4 | 36* | -3 | 8 | -15 | / | PAFAH1B3 confirm=21
N/C(Cc1ccc([N+](=O)[O-])cc1)=N\OC(=O)c1ccccc1F | 38* | 10 | 15 | 2 | -2 | 5 | 23
C/C(=N\NC(=O)C1COc2ccccc2O1)c1cc2ccccc2o1 (centres undefined) | 5 | -9 | -2 | -2 | 0 | -1 | /
COc1ccc(-c2nc(SC(CC(=O)NCCO)c3cccs3)n[nH]2)cc1 (centres undefined) | 5 | -4 | 8 | -1 | 4 | 7 | /
Nc1nc(SCc2ccccc2Cl)nc2nc3c(cc12)CCCC3 | -3 | 2 | -6 | 4 | 0 | -6 | /
O=C(COC(=O)CC1CC2CCC1C2)Nc1cccc(S(=O)(=O)NC2=NCCCCC2)c1 (centres undefined) | 29 | 3 | 5 | 10 | 6 | -11 | /
O=C(COC(=O)C1CC1)Nc1ccc(N=Nc2ccccc2)cc1 | 85* | -9 | 4 | 10 | 3 | 3 | 78*
O=C(O)c1cccc(NC2=C(Cl)C(=O)c3ccccc3C2=O)c1 | 21 | / | 27* | / | 13 | / | / | PAFAH1B3 confirm=23
COC(CNC(=O)[C@H](Cc1ccccc1)N1Cc2ccccc2C1=O)OC | -4 | -23 | 7 | 0 | 2 | -14 | /
Cc1nc(NC(=O)COC(=O)c2cccs2)c(Cl)cc1Cl | 43* | / | 2 | / | 2 | / | 29
COc1ccc(Cl)cc1N1C(=O)CC(N2CCN(S(=O)(=O)c3ccccc3F)CC2)C1=O (centres undefined) | 7 | / | 16 | 0 | 0 | / | /
O=C(CC(=O)Nc1ccccc1[N+](=O)[O-])Nc1ccccc1[N+](=O)[O-] | 1 | -11 | 1 | -3 | 1 | -2 | /
C=C(C)c1nc2cc(OC)c(OC)cc2c(=O)o1 | 11 | 4 | 18 | 0 | 5 | -9 | /
Cc1ccccc1NC(=O)COC(=O)c1cccc(S(=O)(=O)N2CCCCC2)c1 | 45* | / | 8 | 8 | 2 | 15 | 28
CCc1ccc(NS(=O)(=O)c2ccc(OC)c3ncccc23)cc1 | 14 | -2 | 3 | 23 | 5 | -4 | /
Fc1ccc2nc(Nc3nc4cc5c(cc4s3)OCO5)sc2c1 | -32 | 6 | 43* | 24 | 23 | 11 | / | PAFAH1B3 confirm=44*
N#C/C(=C\c1ccc(OCc2cccc(C(=O)O)c2)cc1)C(=O)NCc1ccco1 | 37* | -5 | 13 | -3 | 12 | -6 | 28
CN(/N=C/c1cc([N+](=O)[O-])ccc1O)c1ccccc1 | 35* | 11 | 8 | 7 | 0 | -7 | 31*
COc1cc(/C=C/C(=O)OCC(=O)Nc2ccc(NC(C)=O)cc2)cc(S(=O)(=O)N2CCc3ccccc32)c1OC | 3 | 14 | 10 | 2 | -4 | -6 | /
O=C(COC(=O)c1ccco1)NCC1CCCCC1 | 80* | / | 5 | / | 7 | / | 60*
O=C(COC(=O)c1ccc(=O)[nH]c1)Nc1cccc(S(=O)(=O)N2CCOCC2)c1 | 66* | 1 | -3 | 0 | -3 | 0 | 48*

Bioassay records from PubChem BioAssay.
